Screening data: PubChem BioAssay, Sanford-Burnham Center for Chemical Genomics
HIF-2a block = HIF-2a inhibition | 786-0 RCC cells HIF-2a reporter, luciferase luminescence, overnight | inhibition, % at 18.8 µM | 0.72% of 360,000 active | AID 624352;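 active = inhibition of the luminescence signal of 40% or more relative to plate controls, in a single-dose primary screen at 18.75 µM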
KKLEB tox = counter-screen for CF NF-kB inhibitors: cytotoxicity | activity change (cytotoxicity), % at 5 µM | 0.36% of 360,000 active | AID 602141 | KKLEB CF airway cells viability, ATPlite luminescence, overnight; hits give low values; cells stimulated with P. aeruginosa culture filtrate;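 active = corrected activity change at or below -50% at 5 µM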
Peg3 promoter = inhibitors of Peg3 promoter | HeLa PEG-Prom luciferase reporter, luminescence, overnight | inhibition, % at 20 µM | 1.7% of 360,000 active | AID 588405;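 active = inhibition of at least 50% at 20 µM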
TROY NFkB inh = inhibitors of TROY-dependent NF-kB signaling; Q293 LMP1-TROYcd NF-kB luciferase reporter, 4 h; inhibition, % at 10 µM; 0.98% of 360,000 active; AID 1347056;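 active = compounds whose plate-normalised and pattern-corrected inhibition of the luciferase reporter signal at the single screening dose is 50% or more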
CF NFkB block = inhibitors of cystic fibrosis induced NF-kB; KKLEB NF-kB-GFP reporter, PAF-induced, GFP fluorescence overnight; inhibition, % at 5 µM; 0.86% of 360,000 active;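 active = at least 50% inhibition at 5 µM, scaled per plate between neutral and stimulator controls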;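 also: PAF is a Pseudomonas aeruginosa culture filtrate used as stimulus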
TWEAK-Fn14 inh = inhibitors of TWEAK-Fn14 interaction signaling. 2% of 360,000 active. inhibition, % at 10 µM. TWEAK-stimulated Fn14 reporter cells, luciferase luminescence, 8 h. AID 1159606; in the data active = inhibition above about 50%
A number is an active result. A selection: hits, their analogues and other compounds. The true share with any hit is near 4%.

`Cc1cc(-c2nc3ccccc3s2)ccc1N` gave HIF-2a block inactive, KKLEB tox inactive, Peg3 promoter inactive, TROY NFkB inh inactive, CF NFkB block inactive and TWEAK-Fn14 inh 83.
For CC(C)(C)OC(=O)N(Cc1ccccc1)Cc1ccc(OCc2cccc(NC(=O)C3CC3)c2)cc1 the results were HIF-2a block inactive, KKLEB tox inactive, Peg3 promoter inactive, TROY NFkB inh inactive, CF NFkB block inactive and TWEAK-Fn14 inh 57.5.
NC(=O)CC(NC(=O)Cc1cccc2ccccc12)c1ccc(NCC2CC2)c([N+](=O)[O-])c1 (configuration not stated) was read as HIF-2a block inactive, KKLEB tox inactive, Peg3 promoter inactive, TROY NFkB inh inactive, CF NFkB block inactive and TWEAK-Fn14 inh inactive.
`COc1ccc(CCNC(=O)CNS(=O)(=O)c2ccc(Cl)cc2)cc1` gave HIF-2a block inactive, KKLEB tox inactive, Peg3 promoter inactive, TROY NFkB inh inactive, CF NFkB block inactive and TWEAK-Fn14 inh inactive.
CC(C)OCCCNC1=C(Cl)C(=O)c2ccccc2C1=O was read as HIF-2a block 63.9, KKLEB tox inactive, Peg3 promoter inactive, TROY NFkB inh inactive, CF NFkB block inactive and TWEAK-Fn14 inh inactive.
`Cc1cc(C)cc(N(CC(=O)N/N=C/c2ccncc2)S(=O)(=O)c2ccccc2)c1` gave HIF-2a block inactive, KKLEB tox inactive, Peg3 promoter inactive, TROY NFkB inh inactive, CF NFkB block inactive and TWEAK-Fn14 inh inactive.
COc1ccc(-c2c3c(nc4sc5c(Cl)nc(C)nc5c24)CCC3)cc1 was read as HIF-2a block inactive, KKLEB tox inactive, Peg3 promoter 109, TROY NFkB inh inactive, CF NFkB block inactive and TWEAK-Fn14 inh inactive.
`C=CCn1c(C)nnc1SCC(=O)N1CCN(S(=O)(=O)c2ccccc2)CC1` gave HIF-2a block inactive, KKLEB tox inactive, Peg3 promoter inactive, TROY NFkB inh inactive, CF NFkB block inactive and TWEAK-Fn14 inh inactive.
COc1cccc(-c2nc(NC(C)C)c3ccccc3n2)c1O was read as HIF-2a block inactive, KKLEB tox inactive, Peg3 promoter inactive, TROY NFkB inh inactive, CF NFkB block inactive and TWEAK-Fn14 inh 68.
O=C(O)CC1(C(=O)O)CCCC1 was read as HIF-2a block inactive, KKLEB tox inactive, Peg3 promoter inactive, TROY NFkB inh inactive, CF NFkB block inactive and TWEAK-Fn14 inh inactive.
For CCOC(=O)C1CCN(C(=O)c2c(C)oc3c2C(=O)c2ccccc2C3=O)CC1 the results were HIF-2a block inactive, KKLEB tox inactive, Peg3 promoter inactive, TROY NFkB inh inactive, CF NFkB block 62 and TWEAK-Fn14 inh inactive.
For COc1ccc(CNC(=O)Cn2cncn2)cc1OC the results were HIF-2a block inactive, KKLEB tox inactive, Peg3 promoter inactive, TROY NFkB inh inactive, CF NFkB block inactive and TWEAK-Fn14 inh inactive.
Screening CCCc1cc(=O)oc2cc(OCC(=O)NCCc3c[nH]c4ccccc34)ccc12 returned HIF-2a block inactive, KKLEB tox inactive, Peg3 promoter 56.9, TROY NFkB inh inactive, CF NFkB block inactive and TWEAK-Fn14 inh inactive.
For O=S(=O)(c1ccccc1)c1nnn2c1nc(NC1CCN(Cc3ccccc3)CC1)c1cc(Cl)ccc12 the results were HIF-2a block inactive, KKLEB tox inactive, Peg3 promoter 55, TROY NFkB inh inactive, CF NFkB block inactive and TWEAK-Fn14 inh inactive.
Screening Cc1ccc(S(=O)(=O)N(C)C)cc1N returned HIF-2a block inactive, KKLEB tox inactive, Peg3 promoter inactive, TROY NFkB inh inactive, CF NFkB block inactive and TWEAK-Fn14 inh inactive.
O=[N+]([O-])c1cc([N+](=O)[O-])c(N2CCOCC2)cc1NCc1ccccc1 was read as HIF-2a block inactive, KKLEB tox inactive, Peg3 promoter inactive, TROY NFkB inh inactive, CF NFkB block inactive and TWEAK-Fn14 inh inactive.
CCS(=O)(=O)NCc1cn2ccsc2n1 was read as HIF-2a block inactive, KKLEB tox inactive, Peg3 promoter inactive, TROY NFkB inh inactive, CF NFkB block inactive and TWEAK-Fn14 inh inactive.
Screening COc1ccc(CN(C)C(=O)c2ccc(OCC(=O)Nc3cccc(C(F)(F)F)c3)c(OC)c2)cc1 returned HIF-2a block inactive, KKLEB tox inactive, Peg3 promoter inactive, TROY NFkB inh inactive, CF NFkB block inactive and TWEAK-Fn14 inh 52.
Screening Oc1ccccc1C1NN=C(c2ccccc2)S1 (configuration not stated) returned HIF-2a block inactive, KKLEB tox inactive, Peg3 promoter inactive, TROY NFkB inh inactive, CF NFkB block inactive and TWEAK-Fn14 inh 56.
